Records with an inconclusive call do not appear. Values without a mark were called inactive. The source made the active and inactive calls. Calls come from the whole dose curve; as a rule, active = well fitted inhibition curve with a large enough effect; inconclusive = small, poorly fitted or top-dose-only effect; inactive = flat fitted curve, though single readings scatter.
system: NIH3T3; experiment: Cytotoxic Profiling of Annotated Libraries Using Quantitative High-Throughput Screening (AID 1296008); conditions: Five cell lines viability, CellTiter-Glo ATP luminescence, 48-72 h; max response: hits give low values; note: nearly all actives have a fitted effect of over 60% in size
Outline: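 Cells exposed to compounds for 48 or 72 hr at 37 degrees Celsius. Viability read as ATP-coupled luminescence with CellTiter-Glo after 10 min at room temperature.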
% is set by controls: 0 for no effect and ±100 for the full control effect; potency is the fitted concentration of half-maximal effect.

Structure (SMILES) | Potency | max response [%]
C=C(C)[C@@H]1CC=C(COC(=O)NC(=O)c2ncn3c(=O)n(C)nnc23)CC1 | 18.4 µM (active) | –
CCC(C)C(=O)OC1C(C)C2(O)C(C=C(CO)CC3(O)C(=O)C(C)=CC32)C2C(C)(C)C12OC(=O)C(C)C (configuration not stated) | – | -1.26
CC(=O)O[C@@H]1[C@H](O[C@@H]2O[C@@H](CO)[C@H](O)[C@H]2O)[C@@H](O[C@@H]2O[C@@H](C)[C@H](O[C@@H]3OC[C@@H](O)[C@H](O)[C@H]3O)[C@@H](O)[C@H]2O)[C@H](OC(=O)[C@]23CCC(C)(C)C[C@H]2C2=CCC4[C@@]5(C)CC[C@H](O[C@@H]6O[C@H](C(=O)O)[C@@H](O)[C@H](O)[C@H]6O[C@@H]6O[C@H](CO)[C@H](O)[C@H](O)[C@H]6O)[C@@](C)(C=O)C5CC[C@@]4(C)[C@]2(C)C[C@H]3O)O[C@@H]1C (some centres not stated) | – | -0.852
N#Cc1ccc(COc2ccc(-c3cccc4nc(NC(=O)C5CC5)nn34)cc2)cn1 | 20.6 µM (active) | –
C[C@H](Oc1cc(-n2cnc3ccc(CN4CCN(C)CC4)cc32)sc1C(N)=O)c1ccccc1C(F)(F)F | 18.4 µM (active) | –
C=C1C(=O)O[C@@H]2C[C@H](C)[C@@H]3CC(=O)[C@H](O)[C@@]3(C)C[C@H]12 | – | -22.8
CCNC(=O)C#Cc1ccc2c(C(=Nc3ccc(CN(C)C)cc3)c3ccccc3)c(O)[nH]c2c1 | 0.709 µM (active) | –
Cc1ccc(NC(=O)N2CCN(c3nc(N)nc4sc(-c5cccnc5)nc34)CC2)cc1 | 2.91 µM (active) | –
CC(O)(C(=O)O)C1CCC2(C)C1CCC1(C)C2CCC2C3(C)CCC(O)C(C)(COC4OC(CO)C(O)C(O)C4O)C3CCC21C (configuration not stated) | – | -2.95
C=C[C@@]1(C)CCC2C(=CCC3[C@]2(C)CCC[C@@]3(C)C(=O)O)C1 (some centres not stated) | – | -28.5
C=C1C(=O)OC2/C=C(\C)CC/C=C(\C)CC(OC(C)=O)C12 (configuration not stated) | 23.1 µM (active) | –
C=C[C@]1(C)C[C@H](O)[C@H]2C(=C)C(=O)O[C@@H]2[C@H]1C(=C)CO | – | -30
